Laboratory results as given in PubChem BioAssay AID1063 (University of Pittsburgh Molecular Library Screening Center, 2008).
Among all 200,000 compounds or so, about 18,000 (9%) were called active. The full list was thinned out, with actives kept by preference. A number with no mark means an inactive call. Rule as the data show it: active = inhibition above about 50%; inactive = the rest.

Experiment: Leishmania major promastigote growth inhibition, primary screen (AID 1063);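 also: promastigotes grown with compound for 44 hours at 28 °C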
Settings: Leishmania major promastigotes, resazurin fluorescence viability; at 10 µM; stronger effect = higher value

Compound | inhibition
S=C(NCc1ccc(Cl)cc1)NC12CC3CC(CC(C3)C1)C2 | 36.3%
CC(C)CCC(C)NC(=O)c1ccc2nccnc2c1 (stereo unspecified) | 11.2%
Cc1c(Cl)c([N+](=O)[O-])nn1CC(=O)NCC1CCCO1 (stereo unspecified) | -3.45%
O=C(CCN1C(=O)C2C3C=CC(C3)C2C1=O)Nc1ccccc1F (stereo unspecified) | -3.49%
CC1CCCN(CC(O)COCc2ccccc2)C1 (stereo unspecified) | 11%
CC(C)C(=O)NC(=S)Nc1ccccc1F | -3.27%
CCN(CC)CCNCc1ccc(OCc2ccc(Cl)nc2)c(OC)c1 | -3.17%
CCCn1c(=S)[nH]c2ccc(C(F)(F)F)cc21 | -2.71%
COc1cc(NC(=S)NCc2ccco2)c(OC)cc1Cl | 7.75%
COc1cccc(C(=O)Oc2cc(C)[nH]c(=O)c2[N+](=O)[O-])c1 | 5.78%
CN(Cc1cc2cc(F)ccc2[nH]1)Cc1nc(-c2cnccn2)no1 | -6.82%
OC(CN=c1sc2ccccc2n1CC(O)COc1ccccc1)COc1ccccc1 (stereo unspecified) | 63.1% (active)
Cc1ccc2cc(C#N)c(NCCNC(=S)NCCCN3CCOCC3)nc2c1 | 1.99%
CCOC(=O)c1c(-c2cccc(N)c2)cn2ccccc12 | 0.87%
COCCNc1cc(NCCOC)c([N+](=O)[O-])cc1[N+](=O)[O-] | 32.9%
O=C(CCCc1ccccc1)NCc1ccccc1 | -8%
C=CCn1c(CCNC(=O)c2ccccc2F)nnc1SCC(=O)Nc1ccc(OC)cc1 | 3.89%
CS/C(=C\[N+](=O)[O-])Nc1ccc(C)cc1 | -1.56%
C=CCn1c2ccccc2c2nnc(SCc3[nH]c(=O)[nH]c3C(=O)CCCCC(=O)OCC)nc21 | 4.8%
O=C(CO/N=C/c1ccc(OC(F)F)cc1)NCc1ccc(F)cc1 | 6.32%
CC(C)CCN1CCN(Cc2cn[nH]c2C2CCCCC2)CC1CCO (stereo unspecified) | 24.3%
COc1cccc(/C=N/Nc2ncc(C(F)(F)F)cc2Cl)c1O | 28.2%
CCOc1ccc(C(=O)Nc2cccc(-c3ccc4nncn4n3)c2)cc1 | -2.57%
COc1ccc(N/N=C2/CCCCC2=O)cc1 | 67.6% (active)

Compound | inhibition
CN1CCN(c2ccc(NC(=O)COc3ccc(Cl)cc3Cl)cc2)CC1 | 98.7% (active)
Cn1cccc1C(C#N)c1ccccc1C#N (stereo unspecified) | 4.16%
CCOCCCNC(=S)N1CCC(NC(=O)C2CCCCC2)CC1 | -5.68%
Cc1c(C(N)=O)sc2ncn(CCOc3ccccc3)c(=O)c12 | 15.6%
COc1ccccc1CNC(=O)c1ccc(SC)cc1OC | 66.9% (active)
O=C(CC(O)(C(F)(F)F)C(F)(F)F)Nc1ccc(Cl)c(Cl)c1 | 100% (active)
O=C1OC(/C=C/c2ccccc2)=NC/1=C/c1ccco1 | -4.68%
COc1ccc(C2Nc3ccccc3C(=O)N2c2ccc(F)cc2)cc1Cn1nnc2ccccc21 (stereo unspecified) | 20.3%
CCCCOC(=O)c1ccc(NC(c2ccc(C)cc2)P(=O)(OC)OC)cc1 (stereo unspecified) | 2.9%
O=[N+]([O-])c1ccc(N2CCNCC2)cc1NCc1cccnc1 | -1.11%
Cc1ccccc1Nc1nc(N)nc(CSc2ccccc2)n1 | 58.8% (active)
Cc1ccc(SCCC(=O)NC(C(C)C)C(C)C)cc1 | 59.5% (active)
Cc1ccccc1Nc1nc(N)nc(CN2CCN(c3ccccn3)CC2)n1 | 0.34%
CCOC(=O)c1c(NC(=O)C2CC=CCC2C(=O)O)sc(C)c1CC (stereo unspecified) | 0.64%
COc1ccc(NC(=O)c2cccc(NC(=O)c3ccco3)c2)c(OC)c1 | 99.3% (active)
Cc1ccc(N=Nc2c(C)[nH]n(-c3ccccc3)c2=O)cc1 | -5.3%
C=CCO/N=C/C1=C(O)C(C(=O)OC)C(C)(C)CC1=O (stereo unspecified) | -2.09%
Oc1ccccc1/C=N/n1c(-c2cccs2)n[nH]c1=S | -8.08%
COc1cccc2cc(/C(C)=N/NC(=O)c3ccco3)oc12 | 31%
CC1(C)CC(=O)c2ccc(O)cc2O1 | -5.54%
O=C(Cn1ncc(N2CCCC2)c(Br)c1=O)c1ccc(Cl)cc1 | 1.31%
Cc1ccc(S(=O)(=O)N2CCN(C(=O)c3cccs3)CC2)cc1 | -4.13%
Cc1cc(NC(=O)CCC(=O)N(c2cccc(F)c2)C(C(=O)NC2CCCC2)c2ccncc2)no1 (stereo unspecified) | -6.83%
COc1cccc(N2CC(C(=O)Nc3c(C)cccc3C)CC2=O)c1 (stereo unspecified) | 2.01%

Compound | inhibition
CC(=O)Cc1nsc(NC(=O)c2ccc(Cl)cc2Cl)n1 | -1.22%
N#C/C(=C\c1ccc(-c2cccc([N+](=O)[O-])c2)o1)C(=O)NCCN1CCOCC1 | 17.4%
CCn1c(COc2ccccc2)nnc1SCC(=O)NCc1ccco1 | -5.1%
O=C(/C=C/c1ccco1)Nc1ccc(Oc2ccccc2)cc1 | 99.6% (active)
CCC(=O)c1ccc(OCC(O)CN2CC(C)OC(C)C2)cc1 (stereo unspecified) | 87.5% (active)
COc1ccc(/C=N/NC(=O)C(C)N(c2ccc(OC)cc2)S(C)(=O)=O)cc1 (stereo unspecified) | 4.55%
Cc1nc(NC(=O)c2cccc(Cl)c2)sc1-c1csc(Nc2cccc(Cl)c2)n1 | 6.25%
Cn1cnnc1SCC(=O)NNC(=O)COc1ccc(Br)cc1 | -4.37%
COc1ccc(Cn2c(-c3ccc(Cl)cc3)c[n+]3ccccc23)cc1 | 99.2% (active)
CC1=CC(C)(C)Nc2ccc(OC(=O)CN3C(=O)C4CCCCC4C3=O)cc21 (stereo unspecified) | 100% (active)
CC(=O)c1cc(C#N)c(N2CCCCC2)nc1C | -3.09%
NS(=O)(=O)c1cccc(NC(=O)CSc2nc3ccccc3n2-c2ccccc2)c1 | 9.64%
CC(=O)Nc1ccc(S(=O)(=O)N2CCN(CCCOc3cc(C)ccc3C)CC2)cc1 | 72.8% (active)
COc1ccc(CNc2c(CO)cnc3c2cnn3C)cc1 | -4.57%
Fc1ccccc1Cc1ccc(Cl)nn1 | -4.31%
CCOC(=O)N1CCN(Cc2nc3ccc([N+](=O)[O-])cc3c(=O)n2-c2cccc(OC)c2)CC1 | 8.07%
O=C(O)C1CC(=O)N(Cc2cccnc2)C1 (stereo unspecified) | -7.68%
COC(C(=O)Nc1ccc(S(=O)(=O)Nc2ccc(C)c(C)c2)cc1)c1ccccc1 (stereo unspecified) | 56.7% (active)
Cc1ccc(OCCCCN2CCCCC2)c(Br)c1 | 97.8% (active)
O=C(Nc1nnc(Cc2ccccc2)s1)c1cnccn1 | 1.06%
Cc1cccc(C)c1NC(=S)N(Cc1cccnc1)Cc1ccccc1Cl | 93.8% (active)
Clc1ccc(-c2nnc(-c3ccccc3)nc2N2CCSCC2)cc1 | 58.6% (active)
NS(=O)(=O)c1ccc(CCNC(=O)c2ccc(Cl)cc2[N+](=O)[O-])cc1 | 6.41%
CCOC(=O)c1cnc(Nc2nc3ccccc3o2)nc1CSC(=S)N1CCCCC1 | 56.7% (active)

Compound | inhibition
O=C(CN1C(=O)/C(=C/c2ccccc2F)Sc2ccccc21)NCc1cccnc1 | 19.2%
O=C(CCN1C(=O)c2ccncc2C1=O)Nc1cc(F)ccc1F | -6.67%
O=C(Nc1ccccc1F)c1ccc(Cn2cc(Br)cn2)cc1 | -6.11%
CN(CCc1cn[nH]c1)C(=O)CC1C(=O)NCCN1Cc1cccc(Oc2ccccc2)c1 (stereo unspecified) | 0.64%
Cc1cc(C)n2nc(SCC(N)=O)nc2n1 | 4.1%
O=[N+]([O-])c1ccccc1N/N=C1\CCc2ccccc21 | -1.95%
O=C(CC12CC3CC(CC(C3)C1)C2)NCc1ccco1 | -4.33%
O=C(CCc1n[nH]c(=O)[nH]c1=O)N/N=C/c1ccc(Br)o1 | 0.7%
Cc1ccc(C(=O)NC(=S)NCCN2CCOCC2)cc1 | 65.4% (active)
C/C=C/C=C/C(=O)OCC(=O)Nc1ccc(Cl)cc1 | 0.85%
C=CCNC(=O)COC(=O)CNC(=O)c1cc(Cl)cc([N+](=O)[O-])c1 | 7.34%
COc1cc(C(=O)OCc2ccc([N+](=O)[O-])cc2)cc(OC)c1OC | -8.98%
CCNC(=O)CSc1nc(-c2ccccc2)cs1 | 3.19%
COc1ccc2nc(SCc3ccccc3)nc(C)c2c1 | -8.99%
O=C(COC(=O)C12CC3CC(CC(O)(C3)C1)C2)NC12CC3CC(CC(C3)C1)C2 | 17.4%
CN(CCc1cnn(C)c1)Cc1cn(C)nc1-c1ccccc1F | -3.32%
O=C(Nc1ccc(Br)cn1)c1ccc([N+](=O)[O-])cc1Cl | 13.7%
CCOc1ccc(/C=C(/NC(=O)c2ccccc2)C(=O)NCCC(=O)O)cc1 | -5.96%
O=C(Nc1cccc(NC(=O)N2CCN(c3ccccc3)CC2)c1)N1CCN(c2ccccc2)CC1 | 35.8%
CSCCNCc1cn(-c2ccc(F)cc2F)nc1-c1ccccc1C | 15.5%
CC1(C)CC(N(Cc2ccccc2)C(=O)Cc2ccccc2)CCO1 (stereo unspecified) | 3.41%
CCC(=O)N(Cc1cc2cc(OC)ccc2[nH]c1=O)c1ccccc1C | 3.53%
O=C(NNC(=S)NC(=O)c1cn(-c2ccccc2)nc1-c1ccccc1)c1ccncc1 | 54.9% (active)
COc1ccc(NC(=O)CCN2CCCC2)c(OC)c1 | -0.8%
